Data from PubChem BioAssay (NCI).
The panel holds about 83,000 compounds, 20% with a hit somewhere; the sample as a whole holds those more often.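 Each cell line was grown in a 96-well plate and treated with one concentration of compound for 48 hours. Values below 10 were considered active.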 Active and inactive are the calls of the source.

Assays:
Experiment in all cases: NCI-60 one-dose screen, 48 h (100 = growth as untreated, 0 = no growth, -100 = all killed)
Conditions in all cases: 10 µM unless noted
NCI-H23 lung = tested on: NCI-H23 lung
NCI-H226 lung = tested on: NCI-H226 lung
NCI-H322M lung = tested on: NCI-H322M lung
HOP-62 NSCLC = tested on: HOP-62 NSCLC
NCI-H460 lung = tested on: NCI-H460 lung
HOP-92 NSCLC = tested on: HOP-92 NSCLC
NCI-H522 lung = tested on: NCI-H522 lung
A549/ATCC NSCLC = tested on: A549/ATCC NSCLC
786-0 renal = tested on: 786-0 renal
COLO 205 colon = tested on: COLO 205 colon
DU-145 prostate = tested on: DU-145 prostate
K-562 leukemia = tested on: K-562 leukemia
MALME-3M melanoma = tested on: MALME-3M melanoma
MDA-MB-231 breast = tested on: MDA-MB-231 breast
RXF 393 renal = tested on: RXF 393 renal
SF-268 CNS = tested on: SF-268 CNS
SF-295 CNS = tested on: SF-295 CNS
SF-539 CNS = tested on: SF-539 CNS
UACC-257 melanoma = tested on: UACC-257 melanoma
M14 melanoma = tested on: M14 melanoma

Measured: growth

O=C1NC(=O)C(c2ccc(Cl)cc2Cl)N1 (stereo not given)
inactive: NCI-H23 lung 100% | NCI-H226 lung 103% | NCI-H322M lung 100% | HOP-62 NSCLC 111% | NCI-H460 lung 95.2% | HOP-92 NSCLC 107% | NCI-H522 lung 93.8% | A549/ATCC NSCLC 101% | 786-0 renal 110% | COLO 205 colon 125% | DU-145 prostate 112% | K-562 leukemia 102% | MALME-3M melanoma 106% | MDA-MB-231 breast 101% | RXF 393 renal 117% | SF-268 CNS 106% | SF-295 CNS 110% | SF-539 CNS 115% | UACC-257 melanoma 112% | M14 melanoma 106%

COc1ccc(-c2nc3cc(C(=O)Nc4cc(OC)c(OC)c(OC)c4)ccc3n2C2CCCCC2)cc1
inactive: NCI-H23 lung 93.6% | NCI-H226 lung 86.9% | NCI-H322M lung 97.9% | HOP-62 NSCLC 105% | NCI-H460 lung 99.7% | HOP-92 NSCLC 72.7% | NCI-H522 lung 77.2% | A549/ATCC NSCLC 98.6% | 786-0 renal 107% | COLO 205 colon 110% | DU-145 prostate 103% | K-562 leukemia 76.1% | MALME-3M melanoma 95.6% | MDA-MB-231 breast 88.6% | RXF 393 renal 103% | SF-268 CNS 100% | SF-295 CNS 104% | SF-539 CNS 88.6% | UACC-257 melanoma 100% | M14 melanoma 96%

COc1cccc(-c2nc3sccn3c2-c2ccnc(NCCCNS(=O)(=O)c3c(Cl)cccc3Cl)c2)c1
inactive: NCI-H23 lung 60.3% | NCI-H226 lung 51.8% | NCI-H322M lung 90.5% | HOP-62 NSCLC 85.6% | NCI-H460 lung 67.4% | HOP-92 NSCLC 49.6% | NCI-H522 lung 60.6% | A549/ATCC NSCLC 60.3% | 786-0 renal 70.4% | COLO 205 colon 55.9% | DU-145 prostate 66.1% | K-562 leukemia 30.9% | MALME-3M melanoma 73.2% | MDA-MB-231 breast 87.8% | RXF 393 renal 74.7% | SF-268 CNS 68.4% | SF-295 CNS 50.9% | SF-539 CNS 95% | UACC-257 melanoma 95.2% | M14 melanoma 60.5%

O=C1OCC2=C1C(c1ccncc1)c1cc3c(cc1N2CCO)OCO3 (stereo not given)
inactive: NCI-H23 lung 99.6% | NCI-H226 lung 102% | NCI-H322M lung 98.3% | HOP-62 NSCLC 93.5% | NCI-H460 lung 101% | HOP-92 NSCLC 87.6% | NCI-H522 lung 91.2% | A549/ATCC NSCLC 98.9% | 786-0 renal 112% | COLO 205 colon 53.1% | DU-145 prostate 107% | K-562 leukemia 110% | MALME-3M melanoma 89.9% | MDA-MB-231 breast 101% | RXF 393 renal 99.3% | SF-268 CNS 97.7% | SF-295 CNS 102% | SF-539 CNS 101% | UACC-257 melanoma 99.5% | M14 melanoma 107%

Cn1ccnc1C(=O)/C=C/c1ccccc1
inactive: NCI-H23 lung 33.1% | NCI-H226 lung 50.7% | NCI-H322M lung 10.4% | A549/ATCC NSCLC 33.7% | COLO 205 colon 23% | MALME-3M melanoma 62.9% | MDA-MB-231 breast 34.7% | RXF 393 renal 12.9% | SF-268 CNS 23.3% | SF-295 CNS 20.5% | UACC-257 melanoma 51.8%
active: HOP-62 NSCLC -54.9% | NCI-H460 lung -17.9% | HOP-92 NSCLC -9.57% | NCI-H522 lung -67.4% | 786-0 renal -35.6% | DU-145 prostate -54.5% | K-562 leukemia 8.07% | SF-539 CNS -38% | M14 melanoma -1.9%

COc1cc(/C=C/c2cc(/C=C/c3ccc(O)c(OC)c3)n(-c3c(Cl)cccc3Cl)c(=O)n2)ccc1O
active: NCI-H522 lung 9.89% | K-562 leukemia 9.21% | RXF 393 renal -11.8% | SF-539 CNS 3.35% | M14 melanoma 7.71%
inactive: NCI-H23 lung 29% | NCI-H226 lung 48.8% | NCI-H322M lung 72.7% | HOP-62 NSCLC 50.6% | NCI-H460 lung 70.8% | HOP-92 NSCLC 78.7% | A549/ATCC NSCLC 44.1% | 786-0 renal 29.7% | COLO 205 colon 71.8% | DU-145 prostate 28.7% | MALME-3M melanoma 58.8% | MDA-MB-231 breast 29% | SF-268 CNS 19.9% | SF-295 CNS 75.4% | UACC-257 melanoma 41.1%

CC(=O)c1nc2ccccc2n1CC(=O)c1cccc(Cl)c1
inactive: NCI-H23 lung 36.6% | NCI-H226 lung 105% | NCI-H322M lung 48.2% | HOP-62 NSCLC 55.8% | HOP-92 NSCLC 75.6% | A549/ATCC NSCLC 15.2% | 786-0 renal 35.8% | COLO 205 colon 117% | MALME-3M melanoma 90.6% | MDA-MB-231 breast 28.1% | SF-268 CNS 13.2% | UACC-257 melanoma 36.5% | M14 melanoma 16.6%
active: NCI-H460 lung 4.22% | NCI-H522 lung -16% | DU-145 prostate 5.27% | K-562 leukemia -0.209% | RXF 393 renal 2% | SF-295 CNS 8.35% | SF-539 CNS -31.3%

Nc1ccn(-c2ccc(Br)cc2)c(=O)n1
inactive: NCI-H23 lung 88.8% | NCI-H226 lung 128% | NCI-H322M lung 120% | HOP-62 NSCLC 102% | NCI-H460 lung 105% | HOP-92 NSCLC 74.6% | NCI-H522 lung 88.5% | A549/ATCC NSCLC 107% | 786-0 renal 102% | COLO 205 colon 198% | DU-145 prostate 101% | K-562 leukemia 76.2% | MALME-3M melanoma 124% | MDA-MB-231 breast 104% | RXF 393 renal 137% | SF-268 CNS 109% | SF-295 CNS 79.3% | SF-539 CNS 94.1% | UACC-257 melanoma 127% | M14 melanoma 104%

O=C(COc1ccc(/C=C2\COc3ccccc3C2=O)cc1)Nc1nccs1
active: K-562 leukemia -8.33%
inactive: NCI-H23 lung 79% | NCI-H226 lung 99% | NCI-H322M lung 104% | HOP-62 NSCLC 94.6% | NCI-H460 lung 102% | HOP-92 NSCLC 64.9% | NCI-H522 lung 56.5% | A549/ATCC NSCLC 98.3% | 786-0 renal 89.3% | COLO 205 colon 127% | DU-145 prostate 107% | MALME-3M melanoma 88.5% | MDA-MB-231 breast 95.9% | RXF 393 renal 96.4% | SF-268 CNS 92.8% | SF-295 CNS 112% | SF-539 CNS 85.9% | UACC-257 melanoma 98.5% | M14 melanoma 93.2%

CCN=C1C=CC(=C(c2ccc(N)cc2)c2ccc(N(CC)CC)c(C)c2)C=C1
inactive: A549/ATCC NSCLC 10.3%
active: NCI-H23 lung -14.9% | NCI-H226 lung -30.9% | NCI-H322M lung 3.81% | HOP-62 NSCLC 9.19% | NCI-H460 lung -53.9% | HOP-92 NSCLC -40.5% | NCI-H522 lung -5.45% | 786-0 renal -47.2% | COLO 205 colon -43.1% | DU-145 prostate -20.6% | K-562 leukemia 3.56% | MALME-3M melanoma -31% | MDA-MB-231 breast -17.6% | RXF 393 renal -16.7% | SF-268 CNS 4.51% | SF-295 CNS -19.1% | SF-539 CNS -31.2% | UACC-257 melanoma -0.947% | M14 melanoma -42.1%

COc1cc2nc(N3CCCC3)nc(NCc3ccccc3)c2cc1OC
inactive: NCI-H23 lung 82.3% | NCI-H226 lung 90% | NCI-H322M lung 79.7% | HOP-62 NSCLC 86.8% | NCI-H460 lung 79.2% | HOP-92 NSCLC 61.4% | NCI-H522 lung 73.1% | A549/ATCC NSCLC 76% | 786-0 renal 78.6% | DU-145 prostate 80.9% | MALME-3M melanoma 41.2% | MDA-MB-231 breast 68.9% | RXF 393 renal 35.7% | SF-268 CNS 87.6% | SF-295 CNS 71.1% | SF-539 CNS 52.4%
active: COLO 205 colon -20.7% | K-562 leukemia 1.41% | UACC-257 melanoma -46.6% | M14 melanoma -71.2%

O=C1Nc2c(ccc(Cl)c2Cl)/C1=C\c1cc(C(F)(F)F)cc(C(F)(F)F)c1
active: NCI-H460 lung -18% | HOP-92 NSCLC -22.6% | 786-0 renal -11.2% | COLO 205 colon -74.9% | K-562 leukemia 0.912% | MALME-3M melanoma -55.5% | MDA-MB-231 breast -17.4% | SF-268 CNS 9.57% | SF-295 CNS 5.61% | SF-539 CNS -11.3% | M14 melanoma -18.2%
inactive: NCI-H23 lung 13.3% | NCI-H226 lung 24.5% | NCI-H322M lung 74.1% | HOP-62 NSCLC 20.2% | NCI-H522 lung 22.3% | A549/ATCC NSCLC 26% | DU-145 prostate 24.8% | RXF 393 renal 21.8% | UACC-257 melanoma 25%

C=C1c2nc3ccccc3n2C=C(c2ccc(Cl)cc2)N1Cc1ccc(OC)cc1
inactive: NCI-H23 lung 54.2% | NCI-H226 lung 80.8% | NCI-H322M lung 101% | HOP-62 NSCLC 118% | NCI-H460 lung 81.3% | HOP-92 NSCLC 77.4% | NCI-H522 lung 57.3% | A549/ATCC NSCLC 84.5% | 786-0 renal 94% | COLO 205 colon 71.1% | DU-145 prostate 103% | K-562 leukemia 59.2% | MALME-3M melanoma 99.3% | MDA-MB-231 breast 90.1% | RXF 393 renal 77.5% | SF-268 CNS 96.1% | SF-295 CNS 94.9% | SF-539 CNS 105% | UACC-257 melanoma 90% | M14 melanoma 81.1%

O=C1c2cccc3cccc(c23)C(=O)N1CCCCCN1CCN(CCCCCOc2ccc(-c3nc4ccc(N5CCOCC5)cc4[nH]3)cc2)CC1
inactive: NCI-H23 lung 98.9% | NCI-H226 lung 78.9% | NCI-H322M lung 103% | HOP-62 NSCLC 97.4% | NCI-H460 lung 27.5% | HOP-92 NSCLC 49.2% | NCI-H522 lung 73.7% | A549/ATCC NSCLC 21.3% | 786-0 renal 109% | COLO 205 colon 96.5% | DU-145 prostate 97.4% | K-562 leukemia 19.6% | MALME-3M melanoma 82.6% | MDA-MB-231 breast 108% | SF-268 CNS 136% | SF-295 CNS 16.3% | SF-539 CNS 54.4% | UACC-257 melanoma 56.3% | M14 melanoma 50.6%
active: RXF 393 renal -11.5%

Cc1[nH]c(-c2ccc3cc[nH]c3c2)c2c1C(=O)CCCC2
inactive: NCI-H23 lung 49.3% | NCI-H226 lung 52.4% | NCI-H322M lung 50.4% | HOP-62 NSCLC 32.3% | NCI-H460 lung 66.8% | HOP-92 NSCLC 37.1% | NCI-H522 lung 37% | A549/ATCC NSCLC 51.9% | 786-0 renal 50.5% | COLO 205 colon 40.6% | DU-145 prostate 79.1% | K-562 leukemia 26.2% | MALME-3M melanoma 56.2% | MDA-MB-231 breast 43.2% | RXF 393 renal 68.1% | SF-268 CNS 64.8% | SF-295 CNS 38.8% | SF-539 CNS 48.6% | UACC-257 melanoma 47.7% | M14 melanoma 51.6%
